Laboratory results reported in ChEMBL document CHEMBL4513216, “Probing the Open Global Health Chemical Diversity Library for Multistage-Active Starting Points for Next-Generation Antimalarials” (ACS Infect Dis, 2020).
The campaign covered roughly 69,000 compounds. About 8,600 (12%) showed an effect of 50% or more. The list comes from a sample in which strong results are over-represented; it also holds similar structures and randomly drawn compounds.

Test system: Plasmodium berghei
Assay: Screen against P. berghei liver stage (PbLuc), transformed with Luciferase, at 10uM
Assay type: functional, HepG2
Conditions: tested at 10 uM

Row | Compound | INHIBITION
1 | O=C(c1ccco1)N1CCOCC2(C1)CN(c1ccccn1)C(=O)CO2 (configuration not stated) | 22.4%
2 | C[C@@H]1C[C@H]2CN(C(=O)c3ccncn3)C[C@H]2O1 | -0.813%
3 | Cc1nc(C)c2c(n1)CCN(Cc1ccsc1)CC2 | -5.08%
4 | Cc1cc(CN2CCN(C(=O)NCc3cccs3)CC2)no1 | -43.5%
5 | Cc1cnccc1CN1Cc2ccccc2OC2(CCC(CO)CC2)C1 (configuration not stated) | 41.2%
6 | CCn1cc(CN2CCCN(C(=O)c3cc(C)no3)CC2)cn1 | 25.4%
7 | Cc1nc(C2CCN(Cc3ncc[nH]3)CC2)no1 | 20.8%
8 | N#Cc1cn[nH]c1NCc1cc(Cl)cc(Cl)c1O | 62.2%
9 | Cc1ncnc2c1CCN(Cc1ccc3c(c1)OCO3)CC2 | 41.8%
10 | Cc1noc(C)c1-c1ccc(C2CCCN2C(=O)c2cccnc2)nc1 (configuration not stated) | -5.71%
11 | CC(C)(CN1CCCC1)CN1CCC(Cn2cc(C3CC3)nn2)CC1 | 41.2%
12 | OCc1ccccc1CNCC1CNc2ccnn2C1 (configuration not stated) | -17%
13 | COCCNCc1cc2ccc(C)c(C)c2[nH]c1=O | 1.475%
14 | O=C([C@H]1CCCO1)N1CCC2(CC1)C(=O)N(CC1CC1)c1ccccc12 | 17.4%
15 | COCCN1CCCC(c2nccnc2-c2cccc(Cl)c2)C1 (configuration not stated) | 12.75%
16 | CCOc1nnc(CN(CC)CC(=O)NC(C)C)s1 | 39.9%
17 | CN(CC(N)=O)CC1(c2ccc(Br)cc2)CC1 | -28.4%
18 | Cc1cccc(CN2CCC3(CC2)CN(c2cnn(C)c2)C(=O)CO3)n1 | 68.3%
19 | Cn1cc(CN2CC[C@H]3C[C@H](c4nc(C5CC5)cs4)O[C@@H]3C2)cn1 | 41.8%
20 | Cc1cc(CC2COc3ccccc3C2)cnc1N (configuration not stated) | 75.1%
21 | CCn1nc2c(cc1=O)CN(Cc1nc(-c3ccoc3)no1)CC2 | 42.1%
22 | CCS(=O)(=O)c1ncc(CN2CCCC2)n1CCc1ccccc1 | 13%
23 | Cc1nccn1CCCn1cncc1-c1ccc2c(c1)CCC(C)N2C (configuration not stated) | 87.7%

Row | Compound | INHIBITION
24 | CS(=O)(=O)N[C@H]1COC[C@@H]2CN(Cc3ccco3)C[C@@H]21 | -19.1%
25 | CC(C)n1ccnc1C1CCCN(c2nc3ccccc3s2)C1 (configuration not stated) | 61.2%
26 | COc1cc(CN2CCC(COCc3ccccc3)CC2)cc(OC)c1 | 33.7%
27 | NC(=O)CN1CCC(C(=O)NCc2nc(-c3ccc(F)cc3)cs2)CC1 | 55.2%
28 | O=C(c1cocn1)N1CCC2(CC1)COC(COCc1ccccn1)C2 (configuration not stated) | 8.03%
29 | COc1cccc2c(=O)n(C3CCNCC3)cnc12 | 57.3%
30 | Cc1[nH]n(C)c2nc(=O)cc(C(F)(F)C(F)(F)F)c1-2 | 76.3%
31 | CC(=O)N1[C@@H](C(=O)NCC2CC2)C[C@@H]2CN(Cc3nccs3)C[C@@H]21 | 39.5%
32 | NC(=O)c1ccnc(N2CCCC(CO)(Cc3ccccc3)C2)c1 (configuration not stated) | 10.1%
33 | CCN(C(=O)CN1CCCC1c1cc(C)no1)c1ccccc1C (configuration not stated) | 62.4%
34 | CC(NC(=O)NCCCN(C)S(C)(=O)=O)c1ccc(C#N)cc1 (configuration not stated) | 44.1%
35 | Cc1c(COc2ccccc2)cccc1NC(=O)N1CC[C@H](O)C1 | 26.9%
36 | CCN(CC)c1ccc(C(=O)N2CCCC2Cn2cc(C)cn2)cn1 (configuration not stated) | -4.75%
37 | Cc1ccc(-c2cc(N)c(=O)n(CC(=O)NCC3CCCCC3)n2)s1 | 39.2%
38 | Cc1nc(C2CCCN2C(=O)COc2ccccc2)ncc1C(N)=O (configuration not stated) | 52%
39 | Cc1ccccc1CCCN(Cc1ccccn1)S(C)(=O)=O | 51%
40 | CN1CCCC(CCC(=O)N2CCc3sc(C(=O)N(C)C)cc3C2)C1 (configuration not stated) | 73.6%
41 | COc1c(C)cnc(CNCC(C)C)c1C | 11.95%
42 | Cc1csc(C2(NCc3nnc(-c4ccco4)o3)CCCC2)n1 | 32.9%
43 | CCN(CC)S(=O)(=O)N(CC)Cc1ccc2c(c1)OCCO2 | -19.9%
44 | CCOc1cc(C(=O)N(C)C)ccc1NC(=O)C(C)c1ccsc1 (configuration not stated) | 51.5%
45 | Cc1cc(NC2CCN(c3ccc(F)cc3)CC2)n2nc(C)cc2n1 | 8.07%
46 | CCOC(=O)C1CCN(C(=O)CN2CCCC2c2ccsc2)CC1 (configuration not stated) | 54.6%

Row | Compound | INHIBITION
47 | NCCCC(=O)NCC1(O)CCN(c2ccnc3cccnc23)C1 (configuration not stated) | 8.3035%
48 | Cc1cc(C)n(CCC(=O)N2CCCC(n3nc(C)nc3C)C2)n1 (configuration not stated) | 30.2%
49 | CCCNC(=O)CN1CCC(NCc2csc(C(C)C)n2)CC1 | -16.8%
50 | CC(C)NC(=O)N1CCC2(COCc3cnc(-c4cccnc4)nc32)C1 (configuration not stated) | 38.1%
51 | Cc1noc([C@@H]2CCO[C@@H]3CCN(Cc4cccs4)C[C@@H]32)n1 | 24.1%
52 | Cc1cc(C)c(CNC(=O)NC2COc3ccccc3C2)c(=O)[nH]1 (configuration not stated) | 10.6%
53 | NS(=O)(=O)CCNC(=O)c1nnn(-c2ccccc2)c1C1CC1 | 56.8%
54 | CCN1CCCC(CNC(=O)C2(c3cccc(Cl)c3)CC2)C1 (configuration not stated) | -2.42%
55 | CS(=O)(=O)CCCSCc1ccc(Br)c(F)c1 | -59.7%
56 | O=C(c1cnccn1)N1C[C@H]2CC[C@@H](C1)N(C(=O)Cc1ccsc1)C2 | 28.5%
57 | CCCc1nc(N2CCC(C)CC2)c2c(n1)c(C)nn2CC | 12.3%
58 | COc1ccc2c(c1)C(=O)CC1(CCN(Cc3ccc(F)cc3)CC1)O2 | -0.371%
59 | CN(Cc1ccccc1-n1cccn1)C[C@@H]1CCCN2CCCC[C@H]12 | 40.7%
60 | O=C(c1ccc(COc2ccccc2Cl)o1)N1N=CCC1(O)C(F)(F)F (configuration not stated) | 4.66%
61 | O=C(Cc1ccccn1)N1CCc2ncnc(N3CCCC3)c2CC1 | -10.3%
62 | CC(=O)Nc1sccc1C(=O)C(C)(C)C | 77.7%
63 | CCNc1cc2c(nn1)CCN(C(=O)c1cc3cccc(C)c3o1)C2 | 70.8%
64 | CC(C)c1nccn1-c1cccc(C2CCCN(C3CCCC3)C2)n1 (configuration not stated) | 35.3%
65 | CN(C)C(=O)CN1CCC2(CCN(C(=O)N(C)C)CC2)C1=O | -19.6%
66 | CS(=O)(=O)N1CCC(NC(=O)COc2ccc3ccccc3c2)CC1 | 33.3%
67 | CSc1ccc(C(=O)N2CCOCC2c2c(C)n[nH]c2C)o1 (configuration not stated) | 57.45%
68 | Cc1cnc(C)c(N2CCCC(C/C=C/c3ccccc3)(C(=O)O)C2)n1 (configuration not stated) | 27.9%
69 | O=C(Nc1cccnc1)C1=NN(c2ccccc2)C(=O)CN1 | -141%

Row | Compound | INHIBITION
70 | N#Cc1ccc(S(=O)(=O)NC(=O)c2csc(-c3ccco3)n2)cc1 | 54.3%
71 | CCc1cc(-c2cc[nH]n2)nc(N2CCOCC2)n1 | 17.5%
72 | CC1(C)[C@@H]2CC=C(CN3CCCn4nc(CNS(C)(=O)=O)cc4C3)[C@H]1C2 | 25.7%
73 | COc1ccc(C(C)NCc2scnc2C)cc1Cn1cccn1 (configuration not stated) | 35.3%
74 | COc1ccc(Oc2ncccc2C(F)(F)F)cc1CN1CCCC1 | 66.6%
75 | COCCc1noc(CN2CCCCC2Cn2cncn2)n1 (configuration not stated) | 10.675%
76 | O=C1NCC[C@]12CN(Cc1ccncc1)C[C@H]2c1ccccc1 | 51.3%
77 | CCOCc1cccc(NCc2c[nH]nc2-c2cccnc2)c1 | 49.1%
78 | COc1ccc(OC)c(-c2nc(CN(C)Cc3noc(C)n3)c(C)o2)c1 | 31.1%
79 | Cc1nc(C2CCCN(C(=O)COCCc3ccccc3)C2)no1 (configuration not stated) | 11.2%
80 | Cc1cnc(N2C[C@@H]3CCN(CC(=O)N(C)C)C(=O)[C@H]3C2)nc1 | -61.9%
81 | NC(=O)C1CCN(C(=O)c2cc(-n3cnnn3)ccc2Cl)CC1 | 28.4%
82 | Cc1ccc(C2(O)CCN(C(=O)c3cccc(S(C)(=O)=O)c3)CC2)nc1 | -6.09%
83 | CCOc1ccc(-c2nc(C(=O)NCC3CCOC3)cs2)cc1 (configuration not stated) | -16%
84 | Cc1noc(C)c1-c1nc(C2CCCNC2)ccc1CO (configuration not stated) | -15.3%
85 | c1ccc2nc(N3CCOC(Cn4cccn4)C3)cnc2c1 (configuration not stated) | -34%
86 | COc1ccc(CCNC(=O)C(C)Nc2ccc(C)c(C)c2)cc1 (configuration not stated) | 58.5%
87 | CCN1CCN(C(=O)c2cnc3c(cnn3C3CCCC3)c2)CC1 | 19.2%
88 | Cc1cnn(CCC(=O)NC2CCc3nc(C)cn3C2)c1 (configuration not stated) | 5.9%
89 | CCN(CC)S(=O)(=O)c1cnccc1N1CCN(C(C)C)CC1 | -26.8%
90 | Cc1cccc(C(=O)N2CCC(C(=O)c3cc(F)ccc3F)CC2)n1 | 11.6%
91 | F[C@@H]1CN(CC2CCCCC2)C[C@@H]1OCc1nc2ccccc2o1 | 29.8%
92 | COc1cc2c(cc1OC)C(=O)C(Sc1nncn1C)C2 (configuration not stated) | 6.67%

Row | Compound | INHIBITION
93 | COc1ccc(F)c(-c2nccn2CCN2CCCC2)c1 | 18.2%
94 | CC(CN1CCOCC1)NC(=O)NCCc1ccc(Cl)s1 (configuration not stated) | 53.4%
95 | Cn1cnnc1CNC(=O)c1ccc(Br)cc1O | -48.5%
96 | COc1cc(OC)cc(C2(O)CCN(Cc3ncc(C)o3)CC2)c1 | 50.9%
97 | Cc1cc2cccc(NC(=O)N3CC[C@H]4CC[C@@H](C3)N4C)c2o1 | -4.01%
98 | CCCc1nc(N2CCCC3(CCNC3)C2)c2cnn(C)c2n1 (configuration not stated) | 47.1%
99 | COc1ccccc1C(O)CNC(=O)NCc1csc(C)n1 (configuration not stated) | 13.3%
100 | O=C(c1ccoc1)N1C[C@@H]2[C@@H](C1)OCC(=O)N2Cc1cccnc1 | 16.8%
101 | Cc1nc(C)n(CC2CCCN(c3ccnc(-c4ccccc4)n3)C2)n1 (configuration not stated) | 26.6%
102 | Cc1ccccc1-n1cc(-c2ccnc(NC(CO)C(C)C)n2)cn1 (configuration not stated) | 95.7%
103 | CN(C)CCN1C(=O)CC[C@@H]2[C@H]1CCN2Cc1cccc(C#N)c1 | 49.7%
104 | COc1ccc2c(c1)NC(C1CCN(C(=O)C3CC3)CC1)NS2(=O)=O (configuration not stated) | -30.9%
105 | Cc1nc(C(C)NC(=O)c2cn(Cc3ccc(Cl)cc3)nn2)n[nH]1 (configuration not stated) | 39.9%
106 | Cc1c(C(=O)N2CCCC(n3nnc4cc(F)ccc43)C2)cnn1C (configuration not stated) | 2.71%
107 | Cn1cc(Cl)c(CN(Cc2ccsc2)CC2CCCO2)n1 (configuration not stated) | 11.5%
108 | Cc1csc([C@@H]2C[C@@H]3CCN(Cc4cnn(C)c4)C[C@H]3O2)n1 | -3.19%
109 | CCOc1ncccc1NC(=O)N1CCN(CC(=O)NC)CC1 | -22.91%
110 | O=C(CCC1CCN(C2CCSCC2)CC1)NCC1CCCO1 (configuration not stated) | 42.1%
111 | Cn1ccnc1CN1CCCN(C(=O)COCC2CC2)CC1 | 13.3%
112 | CC(C)n1ncc2cc(NC(=O)N3CCC(CO)CC3)cnc21 | 29.7%
